Format in all cases: functional
The target of experiment [1] is Solute carrier family 2, facilitated glucose transporter member 1 (Homo sapiens) (UniProt P11166). The experiment in a line: ST_JUDE_LEISH: Cytotoxicity at 2uM final concentration against transgenic Leishmania Mexicana promastigotes LmGLUT1 that are glucose transport deficient and complemented with the human glucose transporter GLUT1. Activity is measured by DNA content using SYBR green in vitro.

In experiment [2] the target is Hexose transporter 1 (Plasmodium falciparum) (UniProt O97467). The experiment in a line: ST_JUDE_LEISH: Cytotoxicity at 2uM final concentration against transgenic Leishmania Mexicana promastigotes LmPfHT that are glucose transport deficient and complemented with the Plasmodium falciparum hexose transporter. Activity is measured by DNA content using SYBR green in vitro.

Experiment [3] deals with Glucose transporter (Leishmania mexicana) (UniProt O61059). The experiment can be described thus: ST_JUDE_LEISH: Cytotoxicity at 2uM final concentration against transgenic Leishmania Mexicana promastigotes LmGT2 that are glucose transport deficient and complemented with the L. Mexicana glucose transporter 2. Activity is measured by DNA content using SYBR green in vitro.

Solute carrier family 2, facilitated glucose transporter member 1 (Homo sapiens), sequence (P11166 whole entry): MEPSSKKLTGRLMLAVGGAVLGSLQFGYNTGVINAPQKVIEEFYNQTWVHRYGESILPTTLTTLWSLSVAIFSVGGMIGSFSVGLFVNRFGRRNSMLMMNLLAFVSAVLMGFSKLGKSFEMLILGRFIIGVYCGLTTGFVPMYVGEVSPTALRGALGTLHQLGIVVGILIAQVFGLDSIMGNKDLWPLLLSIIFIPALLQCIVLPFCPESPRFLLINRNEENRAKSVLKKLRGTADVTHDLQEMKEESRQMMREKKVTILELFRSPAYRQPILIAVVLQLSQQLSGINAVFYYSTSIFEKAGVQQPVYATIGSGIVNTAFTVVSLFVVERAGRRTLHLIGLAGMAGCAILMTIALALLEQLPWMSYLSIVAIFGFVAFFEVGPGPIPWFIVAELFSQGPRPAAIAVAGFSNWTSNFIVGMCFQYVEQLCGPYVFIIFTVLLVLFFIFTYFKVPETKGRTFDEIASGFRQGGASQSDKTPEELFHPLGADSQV

Take `COC(=O)c1cccc(C#CCCOCCCCCCNC[C@H](O)c2cc(Cl)c(N)c(Cl)c2)c1`: the inhibition in experiment [1] worked out at 2.64%; in experiment [2], 0.28%; in experiment [3], 1.01%.

Take `Cc1cc(O)c(CNC2CCCCC2)cc1C`: the values for the inhibition in experiment [1], in experiment [2] and in experiment [3] were 1.17%, 1.33% and 2.92%, respectively.

`O=C1Nc2cccc3c2C1(CCCCN1CCC(c2c[nH]c4cc(C(F)(F)F)ccc24)CC1)CCC3` (centres undefined): the inhibition in experiment [1] worked out at 3.89%; in experiment [2] it was 1.75%; in experiment [3], 0.54%.

As to `Oc1ccc(Cl)cc1CN1CCCC(COC(c2ccc(F)cc2)c2ccc(F)cc2)C1` (centres undefined), the figures for the inhibition in experiment [1], in experiment [2] and in experiment [3] were 0.85%, 1.7% and -2.44%, respectively.

`O=C(Cn1c(CCc2cccc(F)c2F)nc(=O)c2cccnc21)N(Cc1ccc(-c2ccc(C(F)(F)F)cc2)cc1)C1CCN(C2CCOCC2)CC1`: the values for the inhibition in experiment [1], in experiment [2] and in experiment [3] were 2.69%, 1.35% and 1.43%, respectively.

On to `Cc1[nH]c2ccc(O)cc2c1C1CCN(CCCCCNC(=O)/C=C/c2ccc(Cl)c(Cl)c2)CC1`, for which the inhibition in experiment [1] stood at 0.59%; in experiment [2] it was 0.7%; in experiment [3], 0.96%.

Consider `COCCn1ccc2c3c(N)nc(N)nc3ccc21`, for which the values for the inhibition in experiment [1], in experiment [2] and in experiment [3] were 0.38%, 3.61% and 2.26%, respectively.

As for `CC(C)(C)c1ccc(-c2cc3c(ccc4nc(N)nc(N)c43)[nH]2)cc1`, the inhibition in experiment [1] is 1.02%; in experiment [2] it was 1.64%; in experiment [3], -0.3%.

As for `OC(CN1c2ccccc2Sc2ccccc21)CN(C1CCCCC1)C1CCCCC1` (centres undefined), the inhibition in experiment [1] was found to be 6.08%; in experiment [2], 6.38%; in experiment [3], 3.8%.

Consider `COc1cc2nc(N3CCC(CNC(=O)c4ccc(-c5ccc(Cl)cc5)cc4)CC3)nc(N)c2cc1OC`, for which the inhibition in experiment [1] came out at 9.23%; in experiment [2] it was 8.03%; in experiment [3], 9.81%.

For `Cc1ccc(OCC2CCN(c3ncc(C(=O)NC4CC4)cc3Cl)CC2)cc1`, the inhibition in experiment [1] was -0.74%; in experiment [2], -2.55%; in experiment [3], 0.52%.

Turning to `CNC(=O)NC1=NC(C)(C)N(OCCCOc2cc(Cl)c(Cl)cc2Cl)C(N)=N1`, the inhibition in experiment [1] is 11.5%; in experiment [2] it was 11.8%; in experiment [3], 11.6%.

`Cc1n[nH]c(C)c1C1CCN(CC2CCC(NC(=O)/C=C/c3ccc(Cl)c(Cl)c3)CC2)CC1` (centres undefined): the inhibition in experiment [1] amounted to 4.43%; in experiment [2] it was 4.25%; in experiment [3] it was 5.93%.

With `Cc1ccnc(Nc2nc(-c3ccccn3)cs2)c1`, the inhibition is 10.1% in experiment [1], 22.4% in experiment [2] and -2.74% in experiment [3].

Regarding `Cc1ccc2nc(C)cc(NC(=O)Nc3ccc(N(C)C)cc3)c2c1`, the inhibition worked out at 7.58% in experiment [1], 5.69% in experiment [2] and 7.68% in experiment [3].

Consider `OC(CNc1ccnc(Nc2cccc(Cl)c2)n1)c1cccc(C(F)(F)F)c1` (centres undefined), for which the inhibition was determined as 14.4% in experiment [1], 11.6% in experiment [2] and 4.06% in experiment [3].

Consider `CS(=O)(=O)Cc1ccc(Nc2nccc(-c3c(-c4cccc(NC(=O)c5c(F)cccc5F)c4)nn4ncccc34)n2)cc1`, for which the results for the inhibition in experiment [1], in experiment [2] and in experiment [3] were 12%, 8.45% and 2.78%, respectively.

With `N#Cc1ccc(-c2ccc(C(=O)NCCCCN3CCC(c4ccc5c(c4OCc4ccccn4)CCCC5)CC3)cc2)cc1`, the inhibition in experiment [1] was -0.71%; in experiment [2], 1.73%; in experiment [3], 0.17%.

In the case of `CCc1nc2nc(C)cc(Nc3ccc(F)c(Cl)c3)n2n1`, the inhibition in experiment [1] was -2.16%; in experiment [2] it was -3.69%; in experiment [3] it was -1.67%.

Consider `Cc1cc(N2CCOCC2)nc2ccc(NC(=O)c3cccc([N+](=O)[O-])c3)cc12`, for which the inhibition is 5.27% in experiment [1], 4.5% in experiment [2] and 3.77% in experiment [3].

As for `CCc1ccc(S(=O)(=O)Nc2ccc(CCN3CCC(N4CCCCC4)CC3)cc2)cc1`, the inhibition in experiment [1] was found to be 13.9%; in experiment [2], 14.9%; in experiment [3], 11.4%.

On to `CC(C)Cn1c(Sc2ccc(C#N)c([N+](=O)[O-])c2)nnc1-c1cccs1`, for which the inhibition was 1.53% in experiment [1], 3.14% in experiment [2] and 0.24% in experiment [3].

As to `CC(C)[C@H](NC(=O)c1ccc(O)c(-c2ccc(Cl)c(Cl)c2)c1)C(=O)NCCN(C)C`, the inhibition in experiment [1] was determined as 0.25%; in experiment [2], 0.6%; in experiment [3] it was 1.16%.

For `O=C(NCCN1CCCC1)c1cccc(-c2ccc(-c3nc4ccccc4[nH]3)cc2)c1`, the inhibition is 3.79% in experiment [1], 5.32% in experiment [2] and 4.26% in experiment [3].

Consider `Cc1nnsc1C(=O)Nc1cccc(-c2cccc(-c3nc4cccc(C)c4[nH]3)c2)c1`, for which the inhibition in experiment [1] was -0.36%; in experiment [2], -1.04%; in experiment [3], -5.1%.

Turning to `COc1cc2c(cc1OCCN1CCC(N3CCCCC3)CC1)N(C(=O)/C=C/c1ccccc1OC(F)(F)F)CC2`, the inhibition in experiment [1] was found to be 2.32%; in experiment [2] it was 5.04%; in experiment [3] it was 3.58%.

For `CC1CCCN(S(=O)(=O)c2ccc(NC(=O)c3cc(-c4ccccc4O)n[nH]3)cc2)C1` (centres undefined), the values for the inhibition in experiment [1], in experiment [2] and in experiment [3] were 1.49%, 3.54% and 0.62%, respectively.

As for `Cc1occc1C(=O)Nc1nc(-c2ccccn2)nc2ccsc12`, the inhibition amounted to 78.6% in experiment [1], 73.2% in experiment [2] and 70% in experiment [3].

As for `CCc1cn2c3c(cc(C(=O)N[C@@H](Cc4ccccc4)[C@H](O)CNC(C)(C)c4cccc(OC)c4)cc13)N(C)S(=O)(=O)C2`, the inhibition in experiment [1] amounted to 1.01%; in experiment [2] it was 1.91%; in experiment [3], 0.96%.

Turning to `CN(CCCNCc1ccc2ccccc2c1)CCCNCc1ccc2ccccc2c1`, the inhibition in experiment [1] was determined as 12.4%; in experiment [2], 13.7%; in experiment [3], 3.29%.

Turning to `Cc1cc(=O)c(-c2ccc(Oc3ccc(OC(F)(F)F)cc3)cc2)c(C)[nH]1`, the inhibition is -0.98% in experiment [1], -0.47% in experiment [2] and -1.38% in experiment [3].

In the case of `Clc1ccccc1/C=C/c1cncnc1Nc1ccc2[nH]c(Cc3ccccc3)nc2c1`, the inhibition in experiment [1] turned out to be 7.21%; in experiment [2], 2.53%; in experiment [3], 1.23%.

Consider `CCN(CCCN1CCCCC1)c1cc(C)nc(Nc2cc(C)ccc2C)n1`, for which the inhibition is -1.92% in experiment [1], 0.68% in experiment [2] and -0.58% in experiment [3].

For orientation: inhibition means the drop in the measured response relative to a control, in per cent.

The values above are taken from ChEMBL document CHEMBL3433997, “St. Jude Leishmania screening dataset” (2016).
